Assay outcomes: PubChem, National Center for Advancing Translational Sciences (NCATS)
This is one part of a sample in which hits are shown more often than they occur.
Shiga inhibitor – Shiga toxin inhibition. Vero cells, Shiga toxin protein synthesis inhibition reporter. inhibition, % at 38.7 µM. actives 9.2% (n = 290,000). AID 2315; in the data active = inhibition mostly above about 28%, no sharp cut-off; inactive = mostly below about 43%
NS1 inh – influenza NS1 inhibition; Potency, µM (top dose mostly 46.1 µM); actives 0.4% (n = 270,000); AID 2326; calls by dose curve; also: actives are rising curves; nearly all actives have a fitted effect of over 50% in size
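Read-out: OD600 growth recovery of NS1-expressing budding yeast. Cells grown overnight at 30C in -URA glucose medium, washed, resuspended and diluted 1:100 in 2% galactose assay medium, pH 6.0. Same strain lacking NS1 served as positive control.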
AmpC detergent – inhibitors of E. coli AmpC beta-lactamase with detergent | P00811 | AmpC hydrolysis of nitrocefin, absorbance 480 nm, 0.01% Triton | Potency, µM (top dose mostly 114 µM), most hits filed as inhibitors | actives 0.041% (n = 370,000); also: nearly all actives have a fitted effect of over 25% in size
Target sequence (P00811 whole entry, looked up): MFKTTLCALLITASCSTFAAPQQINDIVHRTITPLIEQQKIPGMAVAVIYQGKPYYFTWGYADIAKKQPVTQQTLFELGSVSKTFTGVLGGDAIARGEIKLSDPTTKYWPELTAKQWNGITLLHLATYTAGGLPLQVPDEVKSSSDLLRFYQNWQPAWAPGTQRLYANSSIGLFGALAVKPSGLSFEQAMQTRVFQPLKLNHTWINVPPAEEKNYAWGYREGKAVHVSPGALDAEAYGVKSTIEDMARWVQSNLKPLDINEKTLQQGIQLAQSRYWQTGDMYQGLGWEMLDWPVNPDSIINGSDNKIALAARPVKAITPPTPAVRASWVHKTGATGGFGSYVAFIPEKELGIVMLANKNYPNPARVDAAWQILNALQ
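20 mM phosphate pH 7.0 + 0.01% (detergent screen) or 0.0001% Triton X-100; 5.3 nM AmpC reagent; cpd preinc 15 min RT; nitrocefin (800 uM stock) to start; A480 q20 s × 4 min; Activity was normalised to no-enzyme and no-compound control wells.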
AmpC inh no detg – inhibitors of E. coli AmpC beta-lactamase without detergent | AID 485341 | actives 0.52% (n = 330,000) | AmpC nitrocefin hydrolysis, absorbance 480 nm, 0.0001% Triton | Potency, µM (top dose mostly 57.1 µM), actives largely listed as inhibitors | P00811; also: nearly all actives have a fitted effect of over 20% in size
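20 mM phosphate pH 7.0 + 0.01% (detergent screen) or 0.0001% Triton X-100; 5.3 nM AmpC reagent; cpd preinc 15 min RT; nitrocefin (800 uM stock) to start; A480 q20 s × 4 min; Activity was normalised to no-enzyme and no-compound control wells.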
CHX counter – affects cycloheximide protein synthesis inhibition readout, counter-screen | cell reporter, cycloheximide protein synthesis inhibition counterscreen | max response, % | actives 12% (n = 300,000); in the data active = max response mostly above about 13%, no sharp cut-off; inactive = mostly below about 14%; also: read at 38.3 µM for the half of the compounds with a filed dose
Numbers stand for hits; 0 = inactive; ? = inconclusive; - = no result given; + = active, no number. Unless noted, calls follow the shape of the dose curve; as a rule, active = well fitted curve in the direction sought with a large enough effect; inconclusive = small, poorly fitted or top-dose-only effect, or another doubt; inactive = no such curve, though single readings can be large; an effect the other way counts as inactive or inconclusive.

SMILES	Shiga inhibitor	NS1 inh	AmpC detergent	AmpC inh no detg	CHX counter
CCOc1cc(S(=O)(=O)NCCc2cccc(C)c2)c(OCC)cc1-n1cnnn1	0	0	0	0	0
COC(CNC(=O)[C@H](Cc1ccccc1)N1Cc2ccccc2C1=O)OC	0	0	0	0	0
COc1ccc(/C=C(\C#N)C(N)=O)cc1OC	-	0	-	-	-
CCOc1ccc(N=c2scc(-c3ccc(OC)cc3)n2CCO)cc1	0	0	0	0	16
COc1ccc(/C=N/NC2=NCCCCC2)cc1	0	0	0	0	0
Cc1ncsc1CCC(=O)N1CCCC(C(=O)c2ccc3c(c2)OCO3)C1 (stereo not drawn)	0	0	0	0	23
CCN(CC)CCCN(C(=O)c1cccs1)c1nc(-c2ccc(OC)cc2)cs1	0	0	0	0	0
COc1ccc(-n2c(C)cc(/C=C3/SC(=O)N(CC(=O)N4CCOCC4)C3=O)c2C)cc1	0	0	0	0	0
CNc1oc(-c2ccc(Cl)cc2)nc1C#N	178	0	0	0	37
COc1ccc(OCCCC(=O)Nc2ccc3c(c2)OCCO3)cc1	+	0	0	0	0
Cc1cc2nn(-c3ccc(F)cc3)nc2cc1NC(=O)c1cccc([N+](=O)[O-])c1C	-	-	0	-	-
COc1ccc(-c2nc3nc(C)cc(C)n3n2)cc1	37.0	0	0	0	16.9
O=c1nc(Nc2cccc(Cl)c2)oc2cc(Cl)oc(=O)c12	0	0	0	10µM	0
CC(C)c1ccc(/C=C/C(=O)Nc2nncs2)cc1	33	0	0	0	49
Cc1cc(C)cc(NC(=O)[C@H](Cc2c[nH]c3ccccc23)NC(=O)[C@@H]2Cc3ccccc3CN2)c1	0	0	0	0	0
CCN(C(=O)c1cc2c(s1)-c1ccccc1OC2)c1cc(Cl)ccc1OC	-	-	0	-	-
Cc1ccc(C(=O)O/N=C(\N)c2ccccn2)cc1	0	0	0	0	0
Nc1ncnc2c1ncn2[C@@H]1O[C@H](CNC(=O)[C@@H]2CCC(=O)N2)[C@@H](O)[C@H]1O	-	-	-	0	-
Cc1cccn2cc(-c3c[nH]c4ccccc34)nc12	121.8	0	0	0	40.8
O=C(CNC(=O)c1cccc(Br)c1)N/N=C/c1cc(Br)cc(Br)c1O	0	-	0	11µM	0
CN(C(=O)CCc1nc(-c2ccccc2F)no1)c1ccccc1	98	0	0	0	41
Cc1cccc(N2CCN(C(=O)c3ccc(NC4=NC5CS(=O)(=O)CC5S4)cc3)CC2C)c1 (stereo not drawn)	0	0	0	0	0
Cn1c(SCc2ccc(F)cc2)nnc1-c1ccccn1	116	0	0	0	39
Cc1ccsc1/C=N/NC(=O)C(N)=O	0	-	0	0	35
Cc1ccc(S(=O)(=O)NCc2ccc3c(c2)cc(C)n3C)cc1	0	?	?	25µM	0
SMILES	Shiga inhibitor	NS1 inh	AmpC detergent	AmpC inh no detg	CHX counter
Cc1cc(C)cc(NC(=O)c2cc(S(=O)(=O)NCc3ccco3)ccc2F)c1	0	0	0	0	15
Nc1nc(N)nc(-c2ccccc2-c2nc(N)nc(N)n2)n1	0	0	0	0	0
COc1ccc(COc2ccsc2C(=O)Nc2ccc(Cl)cc2)cc1	0	0	0	0.35µM	0
CCC(C)/C=C(C)/C=C/C1=CC2=C(Cl)C(=O)C(C)(OC(C)=O)C(=O)C2=CO1 (stereo not drawn)	0	0	0	0	10.5
Cc1cc(Nc2ccccc2F)n2nc(Cc3ccc(Cl)cc3)nc2n1	-	-	0	-	-
COC(=O)C(=O)C/C(=N/Nc1ncnc2ccccc12)c1ccc(Cl)cc1	86	0	0	0	27
CCSc1ncc(Cl)c(C(=O)Nc2nc3ccc(Cl)cc3s2)n1	-	-	0	-	-
CCOCCn1c(-c2ccc(OC)cc2)nc2ccccc21	0	0	0	0	0
CCOC(=O)Cc1csc(NC(=O)/C=C/c2ccc(Cl)cc2)n1	59	0	0	0	23
O=C(NC1CC1)c1cc2cc(Br)ccc2s1	50.9	0	0	0	38.0
O=C(COC(=O)CNC(=O)c1cccs1)Nc1ccccc1C(F)(F)F	0	-	0	0	0
Cc1ccc(C(=O)Nc2ccccc2C(=O)NC(C(=O)O)C(C)C)cc1 (stereo not drawn)	48	0	?	0	0
O=C(CSc1nc2ccc(Cl)cc2o1)NCc1ccc2c(c1)OCO2	0	0	0	0	0
CC(Sc1ccccn1)C(=O)Nc1ccccc1 (stereo not drawn)	76	0	0	0	40
O=C(N/N=C1\CCc2ccccc21)c1ccc(O)cc1	56.5	0	0	0	42.9
Cc1cccnc1NC(=O)Nc1cccc(Cl)c1	59.5	0	0	0	0
COc1cccc(-c2cc(C(=O)N3CCCc4ccccc43)no2)c1	46.0	0	0	0	28.0
Cc1nc(=S)c2ccccc2[nH]1	0	0	0	0	0
Cc1cc(NC(=O)Nc2ccc(F)c(Cl)c2)no1	28.8	0	0	0	28.4
O=C(N/N=C/c1cccnc1)c1cccs1	75	0	0	0	38
CCOC(=O)Cc1csc(NS(=O)(=O)c2ccc(Cl)cc2)n1	0	0	0	0	0
Cc1cc2c(cc1S(=O)(=O)C(C)CC(=O)NC1CCC(C)CC1)OCC(=O)N2 (stereo not drawn)	-	-	0	-	-
COc1ccccc1NC(=O)C1=C(C)Nc2nc(SCc3ccccc3)nn2C1c1cccnc1 (stereo not drawn)	-	-	0	-	-
CCOc1ccc(-n2nc3ccc(NC(=O)c4ccc(-c5cccc(Cl)c5)o4)cc3n2)cc1	-	-	0	-	-
C[C@H](CO)N1C[C@H](C)[C@@H](CN(C)S(=O)(=O)c2cccs2)Oc2ccc(NS(=O)(=O)c3ccccc3)cc2C1=O	-	-	-	0	-
SMILES	Shiga inhibitor	NS1 inh	AmpC detergent	AmpC inh no detg	CHX counter
N/C(=N\OC(=O)c1cccc(Br)c1)c1ccncc1	83	0	0	0	35
O=C1CN(C(=O)c2ccccc2Br)C(c2ccc(F)cc2)c2cc(F)ccc2N1 (stereo not drawn)	0	0	0	0	0
O=C(NC1CCCCC1)c1cccs1	0	0	0	0	24
O=C(CN1C(=O)COc2ccc(S(=O)(=O)N3CCCC3)cc21)Nc1cccc(F)c1	0	0	0	0	0
C[C@H](N)C(=O)N[C@@H](Cc1ccc(F)cc1)C(=O)N[C@@H](CCCN=C(N)N)C(=O)N[C@@H](CC1CCCCC1)C(=O)N[C@@H](CCCCN=C(N)N)C(=O)N[C@@H](Cc1ccc(O)cc1)C(N)=O	0	-	-	-	0
COc1ccnc(Oc2ccc3ccccc3c2)c1C#N	60	?	0	0	61
CCCCn1c(NCc2ccc(N(C)C)cc2)nc2ccccc21	0	0	0	0	0
C/C(=N\N=c1/sc2ccccc2n1C)c1ccccn1	69	-	0	0	78
CC1(C)CC(=O)C(/C=N/n2cnc3ccccc3c2=O)=C(O)C1	0	0	?	0	14
O=C(Nc1ccccc1)Nc1ccccn1	60	0	?	0	33
COc1ccc(OCc2cc(C(=O)N(C)C3CCOC3)no2)c(Cl)c1 (stereo not drawn)	0	0	0	0	27
Cc1cc(NS(=O)(=O)c2ccc(NC(=O)/C=C/c3c(F)cccc3Cl)cc2)nc(C)n1	0	0	0	0	0
